A selection: hits, their analogues and other compounds. The true share with any hit is near 11%.
FLuc inh: Firefly luciferase inhibition profiling of diverse chemical library using quantitative high-throughput screening; Luciferin 4-monooxygenase (Photinus pyralis), P08659; purified P. pyralis luciferase, luminescence, biochemical; Potency, µM (doses to about 115 µM), most hits filed as inhibitors; 76,000 compounds, 2.5% hits; AID 1347043, 2019; also: nearly all actives have a fitted effect of over 65% in size
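Cell-free enzyme assay, 10nM P. pyralis luciferase, luciferin and ATP each at 10uM. Inhibition profiled over a 6-point titration, read as luminescence.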
NIH3T3 tox: Cytotoxic Profiling in NIH 3T3 Cell Line of Diverse Libraries Using Quantitative High-Throughput Screening | NIH 3T3 viability, CellTiter-Glo ATP luminescence, 48-72 h | Potency, µM (highest dose often 96.7 µM), for inactives: top-dose activity change, negative = cytotoxicity, usual class: inhibitors | 94,000 compounds, 4.3% hits | AID 1345082, 2018; also: nearly all actives have a fitted effect of over 55% in size
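Luminescent ATP readout (CellTiter-Glo, 10 min RT) after 48 or 72 hr compound exposure of NIH 3T3 cells seeded at 400 cells/well in 1536-well format; quantitative HTS.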
HEK cytotox: Cytotoxic Profiling in HEK 293 Cell Line of Diverse Libraries Using Quantitative High-Throughput Screening; AID 1345083, 2018; Potency, µM (titrated, usually from 115 µM), for the others: at the highest dose activity change, negative = cytotoxicity, usual class: inhibitors; HEK 293 viability, ATP luminescence (CellTiter-Glo), 48-72 h; 94,000 compounds, 6.6% hits; also: nearly all actives have a fitted effect of over 60% in size
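250 HEK 293 cells/well; compound by pintool; incubated 48 or 72 hr at 37 degree Celsius; CellTiter-Glo added, 10 min RT, luminescence imaged.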
hNpr1 antagonist: Natriuretic polypeptide receptor (hNpr1) antagonism - Primary qHTS | Atrial natriuretic peptide receptor 1 (Homo sapiens), P16066 | HEK293 hNpr1 GloSensor cGMP, ANP-stimulated luminescence | Potency, µM (titrated, usually from 46.3 µM), for inactives: top-dose activity change, negative = inhibition, actives largely listed as inhibitors | 76,000 compounds, 1.6% hits | AID 1347048, 2019; calls by dose curve; also: nearly all actives have a fitted effect of over 60% in size
Target sequence (P16066 whole entry, looked up): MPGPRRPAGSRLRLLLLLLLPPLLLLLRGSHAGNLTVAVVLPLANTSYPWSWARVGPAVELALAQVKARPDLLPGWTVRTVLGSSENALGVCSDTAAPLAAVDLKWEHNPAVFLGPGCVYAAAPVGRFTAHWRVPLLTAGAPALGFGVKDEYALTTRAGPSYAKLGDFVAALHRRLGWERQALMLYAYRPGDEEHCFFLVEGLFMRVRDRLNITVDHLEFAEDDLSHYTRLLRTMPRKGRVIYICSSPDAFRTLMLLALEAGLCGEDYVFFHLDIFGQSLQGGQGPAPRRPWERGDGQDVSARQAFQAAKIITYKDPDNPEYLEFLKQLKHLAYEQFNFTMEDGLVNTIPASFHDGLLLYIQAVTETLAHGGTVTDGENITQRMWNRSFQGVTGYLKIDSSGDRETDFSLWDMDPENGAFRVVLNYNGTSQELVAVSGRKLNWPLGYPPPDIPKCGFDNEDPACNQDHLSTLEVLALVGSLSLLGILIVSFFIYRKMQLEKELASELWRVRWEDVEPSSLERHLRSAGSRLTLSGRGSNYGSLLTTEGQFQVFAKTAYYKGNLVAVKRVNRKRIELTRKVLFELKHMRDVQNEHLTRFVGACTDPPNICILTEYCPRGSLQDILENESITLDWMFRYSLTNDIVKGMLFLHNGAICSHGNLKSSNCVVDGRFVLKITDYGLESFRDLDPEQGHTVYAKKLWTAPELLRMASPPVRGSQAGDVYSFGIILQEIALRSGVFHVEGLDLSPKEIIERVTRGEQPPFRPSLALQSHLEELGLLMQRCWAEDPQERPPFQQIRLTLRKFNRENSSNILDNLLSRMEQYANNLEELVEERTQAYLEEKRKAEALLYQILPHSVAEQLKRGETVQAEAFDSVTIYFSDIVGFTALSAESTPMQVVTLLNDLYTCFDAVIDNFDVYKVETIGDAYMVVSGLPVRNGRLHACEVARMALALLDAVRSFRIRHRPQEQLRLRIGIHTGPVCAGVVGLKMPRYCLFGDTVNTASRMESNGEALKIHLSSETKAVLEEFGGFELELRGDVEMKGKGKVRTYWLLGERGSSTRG
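Compound pre-incubated 30 min at room temperature on GloSensor-loaded HEK293 cells stably carrying hNpr1 and the pGS-40F cGMP biosensor. Stimulation uses hNppA at 0.1 nM final; luminescence is taken at baseline and 20 min post-agonist.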
Starred values were filed as active, the others as inactive; i = inactive; u = inconclusive; x = not tested or not shown; [ ] = another dose, or the depositor's remark. Unless noted, calls follow the shape of the dose curve; as a rule, active = well fitted curve in the direction sought with a large enough effect; inconclusive = small, poorly fitted or top-dose-only effect, or another doubt; inactive = no such curve, though single readings can be large; an effect the other way counts as inactive or inconclusive. % is scaled to controls: 0 for no effect and ±100 for the full control effect; potency is read from the fitted curve at half-maximal effect.

SMILES	FLuc inh	NIH3T3 tox	HEK cytotox	hNpr1 antagonist
Cn1ncc2c(C(=O)Nc3cccc(C(F)(F)F)c3)cc(-c3ccccc3C(F)(F)F)nc21	x	28µM*	22µM*	x
CC1=C[C@@H](CNC(=O)c2cnccn2)[C@H](C(C)C)C[C@H]1Cc1nc2ccc(F)cc2[nH]1	i	112µM*	71µM*	u
CN(C)C(=O)N1CCC2(CC1)CC(c1cccc(C(F)(F)F)c1)=NO2	x	u	45µM*	x
COc1cccc([S+](=O)([O-])N2CCC3(CC(c4cccc(C(F)(F)F)c4)=NO3)C2)c1 (stereo unspecified)	x	-24%	-28%	x
O=C(Nc1ccc(F)c(F)c1)N1CCc2c(c3ccccc3n2CC2CC2)C1	i	u	13µM*	-25%
COC(=O)c1ccc2nc(C[C@@H]3C[C@@H](C(C)C)[C@H](CNS(=O)(=O)c4ccccc4)C=C3C)[nH]c2c1	i	32µM*	28µM*	-6%
CCN1C(=O)C2CC3(CCN(C(=O)Nc4ccc5c(c4)OCCO5)CC3)CN2C1=O (stereo unspecified)	35µM*	-2%	-16%	0%
CC(C)C[C@@H]1N[C@H](C(=O)NCCN(C)C)Cc2cn(CC3CC3)c3cccc1c23	i	32µM*	32µM*	-1%[70.6 µM]
Cc1ccccc1N1CCCN(Cc2cccc(CCN)c2)CC1	i	u	28µM*	-4%
O=C1Nc2ccccc2CC12CCN(Cc1ccc(Cl)cc1)CC2	x	u	89µM*	x
Cc1ccsc1C(=O)NC1CCN(c2cc(-c3ccc(Cl)cc3)[nH]n2)C1 (stereo unspecified)	i	u	50µM*	-23%
O=C(c1ccc(-c2ncc3cnc(-c4cccc(F)c4)cn23)cc1)N1CC(O)C1	i	u	u	2%[70.6 µM]
CNC(=O)c1cccc(-c2cnc(Nc3ccc4c(c3)OCCO4)c3c2CCO3)c1	5.6µM*	u	79µM*	u
O=C(c1ccc(F)c(F)c1)N1CCC(n2cc(-c3nc(-c4ccccc4)no3)nn2)C1 (stereo unspecified)	u	u	40µM*	11µM*
COc1cccc(CC(=O)N2[C@@H]3CC[C@H]2CC(NC(=O)c2ccc(F)cc2)C3)c1 (stereo partly specified)	i	-12%	-20%	-4%
O=C(C1CC1)N(C1CCOCC1)C1CCN(S(=O)(=O)c2ccccc2)CC1	i	-15%	-1%	0%
O=C(NC1CCN(c2cc(-c3cccs3)[nH]n2)CC1)c1cccc(Cl)c1	i	u	45µM*	0%
O=C(NCc1ccccc1)C1=NO[C@@H]2CN(Cc3cccc(F)c3)C[C@H]12	i	u	45µM*	0%[70.6 µM]
O=C(c1cc(Cl)ccc1F)N1CCN(c2cc(-c3ccccc3)[nH]n2)CC1	i	u	u	-20%
COc1ccccc1CC(=O)N1CCC(Cc2nc(-c3ccccc3)no2)CC1	i	u	u	u
CC(C)(C)c1ccc(-c2cc(C[C@H]3CNCC[C@H]3CC(=O)N3CCCCC3)no2)cc1	i	35µM*	u	4%[70.6 µM]
Cc1cccc(C)c1NC(=O)CN1C(=O)NC(c2ccccc2Cl)C2=C1COC2=O (stereo unspecified)	i	-8%	-4%	1%
COc1ccc(-c2nc(N3CCOC[C@H]3C)cc3c2CN(C(C)C)C3=O)cc1	i	79µM*	112µM*	3%[70.6 µM]
O=C(C1CCCC1)N1CCC(C(=O)N2CCC(c3nc4ncccc4[nH]3)CC2)CC1	x	-2%	i	x
COc1ccc(CNC2(Cc3cc(-c4ccc(F)cc4)on3)COC2)cc1	i	u	u	-12%[70.6 µM]
SMILES	FLuc inh	NIH3T3 tox	HEK cytotox	hNpr1 antagonist
CN1Cc2c(cc(N3CCOCC3)nc2-c2cccc(N[S+](C)(=O)[O-])c2)C1=O	i	14µM*	u	7%[70.6 µM]
c1ccc(-c2cc(CC3(NCC4CCCCC4)COC3)no2)cc1	i	u	100µM*	u
CCOC(=O)C(C)N1CCOc2c(O)cc(-c3cccc(Cl)c3)cc2C1 (stereo unspecified)	i	u	45µM*	u
CC1=C[C@@H](CNC(=O)c2ccnc(Cl)c2)[C@H](C(C)C)C[C@H]1Cc1nc2ccc(C)cc2[nH]1	i	18µM*	u	u
O=C1CO[C@H]2CCN(Cc3cccc(OC(F)(F)F)c3)CC[C@@H]2N1Cc1ccccc1	i	u	50µM*	-2%
C[S+](=O)([O-])CCn1ncc2cc(OCC3CCN(C(=O)c4cccc(F)c4F)CC3)ccc21	i	-19%	u	-3%
CCCCNC(=O)CC(c1cccc2c1OCO2)c1c[nH]c2c(CC)cccc12 (stereo unspecified)	i	u	45µM*	-13%
CNC(=O)CCn1ncc2cc(OCc3ccccc3-c3cccc(C)c3)ccc21	45µM*	89µM*	100µM*	-26%[70.6 µM]
Oc1ccccc1CNC1(Cc2cc(-c3ccc(F)cc3)on2)COC1	i	u	100µM*	u
O=c1cc(N2CCOCC2)oc2c(NC3CCOCC3)nccc12	i	32µM*	-24%[172 µM]	1%[70.6 µM]
CCC1Oc2ccc(NC(=O)COc3ccccc3)cc2CN(Cc2cccc(OC)c2)C1=O (stereo unspecified)	i	u	45µM*	-3%
COc1cccc(S(=O)(=O)N2CCCCCNC(=O)CC2c2ccccc2)c1 (stereo unspecified)	i	-27%	u	-1%
CCCNC(=O)N1CCCCCC1CN1CCC(C)CC1 (stereo unspecified)	x	-20%	-26%	x
O=C(NCC1CCCN(C(=O)c2ccc3[nH]ccc3c2)C1)c1ccc(-c2ccccc2)cc1 (stereo unspecified)	u	u	18µM*	11µM*
CCN(C)C(=O)CCc1c(C)nn(-c2ccccc2)c1Oc1ccc(F)cc1F	i	u	u	-12%
O=C(NC1CCN(CCn2nc3n(c2=O)CCCC3)C1)c1ccc(F)cc1 (stereo unspecified)	x	-17%	-4%	x
CCCc1noc(-c2cn(C3CCN(C(=O)c4cccc(F)c4)CC3)nn2)n1	i	35µM*	-13%	0%
CC1(COc2cccnc2)COc2ccc(C(=O)NCC3CCOCC3)cc2N1 (stereo unspecified)	i	-29%[138 µM]	u	-2%[70.6 µM]
Cc1cnc(CCNS(=O)(=O)c2cccc(F)c2)n1Cc1ccc(F)cc1	x	u	40µM*	x
CN1CC(C(=O)N2CCC(c3ccccc3)CC2)NC1=O (stereo unspecified)	x	-1%[138 µM]	i	x

Screening results deposited in PubChem by National Center for Advancing Translational Sciences (NCATS).
